Out of some 1,200 compounds screened, about 970 (81%) were called active. How the calls were made is not given here. The set was probably picked from earlier hits. The list is a sample of the results. Measured potencies and affinities stand elsewhere.
Molecular target: Transforming acidic coiled-coil-containing protein 3 (Homo sapiens) (UniProt Q9Y6A5)
Test: inhibition of ARNT PAS-B/TACC3 complex formation – biochemical, AlphaScreen, cherry-picked samples, confirmation (AID 651703);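 further: TACC3 partner is the GST-tagged E629A mutant dimer; hits lower the signal meaning they disrupt ARNT binding to TACC3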
Conditions: AlphaScreen His-ARNT PAS-B / GST-TACC3 binding, luminescence; series mostly up to 68 µM; activity change, negative = inhibition: at the top concentration

Activity change, negative = inhibition, inactive:
O=C(C[C@@H]1CC[C@@H](NC(=O)c2ccccc2)[C@H](CO)O1)Nc1ccc(-c2ccccc2)cc1 -7.97%
O=C(C[C@H]1CC[C@@H](NC(=O)c2ccccc2)[C@H](CO)O1)Nc1ccc(-c2ccccc2)cc1 -7.06%
O=C(N[C@H]1CC[C@@H](CCn2cc(-c3ccccc3)nn2)O[C@@H]1CO)c1cnccn1 -5.38%
CN1CCC(n2[nH]c(-c3ccccc3)c(Cc3ccccc3)c2=O)CC1 -10.5%
C[C@H](CO)N1C[C@H](C)[C@H](CN(C)C(=O)NC2CCCCC2)Oc2ccc(NS(=O)(=O)c3cccs3)cc2CC1=O -6.44%
COc1ccc(-c2cnc3c(c2)C(=O)N([C@H](C)CO)C[C@@H](C)[C@H](CN(C)Cc2cccnc2)O3)cc1 -5.95%
COc1ccc(CN(C)C[C@@H]2Oc3ccc(NC(=O)Cn4cnnn4)cc3C(=O)N([C@@H](C)CO)C[C@H]2C)cc1 -9.62%
CC(C)NC(=O)N(C)C[C@H]1Oc2ccc(N(C)C)cc2CC(=O)N([C@@H](C)CO)C[C@@H]1C 0.668%
C[C@H]1CN([C@@H](C)CO)C(=O)c2cc(C#Cc3ccccn3)cnc2O[C@@H]1CN(C)Cc1ccccc1 -12.5%
CC(C)NC(=O)Nc1ccc2c(c1)CC(=O)N([C@H](C)CO)C[C@H](C)[C@H](CN(C)S(=O)(=O)c1cccs1)O2 -14.9%
C[C@@H]1CN([C@@H](C)CO)C(=O)c2cc(NC(=O)CCN3CCOCC3)ccc2O[C@@H]1CN(C)Cc1ccncc1 -3.85%
Cc1cc(C)n2nc(-c3cccc(Br)c3)cc2n1 0.525%
N/C(=N\NS(=O)(=O)c1ccccc1Cl)c1ccccn1 -23%
S=c1[nH]nc(-c2cc3c(s2)-c2ccccc2CC3)o1 -31.4%
COc1cc2c(cc1OC)-c1cc(Nc3cccc(C)c3)nc(=O)n1CC2 5.52%
O=C(NCCc1ccccc1)c1ccc(=O)[nH]c1 -5.64%
O=C(COC(=O)c1ccc([N+](=O)[O-])o1)NCc1ccccc1 -21.1%
NS(=O)(=O)c1ccc(CCNC(=O)COC(=O)c2ccc([N+](=O)[O-])o2)cc1 -30.5%
NC(=O)CC(NC(=O)c1ccccc1)c1ccc(NCc2ccccn2)c([N+](=O)[O-])c1 (stereo not drawn) -13.6%
COc1cc(/C=N/NC(=O)CSc2n[nH]c(=O)[nH]c2=O)cc(OC)c1O -11%
O=C(c1cc(-c2ccccc2)on1)N1CCC(CO)CC1 -1.3%
O=C(c1cc(-c2ccccc2)on1)N1CCC(N2CCOCC2)CC1 -4.7%
Cc1[nH]c(=O)[nH]c(=O)c1/C=N/NC(=O)[C@H](C)NC(=O)OC(C)(C)C -1.1%
COc1ccc(-c2nnc(SCC(=O)NC3CC3)o2)cc1 -3.22%
COC(=O)C[C@@H]1CC[C@@H](NS(=O)(=O)c2ccc(OC)cc2)[C@H](CO)O1 -0.059%
Cc1[nH]cnc1CN1CCc2c(c3ccccc3n2C)C1=O -21.6%
COc1ccc(C(=O)Nc2nc3ccccc3[nH]2)cc1S(=O)(=O)N1CCOCC1 -27.7%
O=C(NCCN1CCOCC1)c1cc(-c2ccccc2)on1 -3.9%
O=C(NCCCN1CCOCC1)c1cc(-c2ccccc2)on1 6.12%
CCOc1cc2nc(-c3ccc(OC)c(OC)c3)nc(NCCCN3CCOCC3)c2cc1OC -5.91% [at 35 µM]
C#CCOCCOCCOCCNc1nc(N2CCN(C(=O)C([C@@H](C)O)n3cc([C@@H](N)CCCCN)nn3)CC2)nc(N2CCN(C(=O)C([C@@H](C)O)n3cc([C@@H](N)CCCCN)nn3)CC2)n1 (stereo partly drawn) -11%
C#CCOCCOCCOCCNc1nc(N2CCN(C(=O)Cn3cc(CCCCN)nn3)CC2)nc(N2CCN(C(=O)[C@H](CCCCN)n3cc(CCCC)nn3)CC2)n1 -8.06%
C#CCOCCOCCOCCNc1nc(N2CCN(C(=O)[C@H](CCC(=O)O)n3cc([C@@H](N)CCCCN)nn3)CC2)nc(N2CCN(C(=O)[C@H](CCCCN)n3cc([C@@H](N)CC(N)=O)nn3)CC2)n1 -14.6%
C#CCOCCOCCOCCNc1nc(N2CCN(C(=O)[C@H](CCCCN)n3cc([C@@H](N)CC(N)=O)nn3)CC2)nc(N2CCN(C(=O)[C@H](CCCCN)n3cc([C@@H](N)CC(N)=O)nn3)CC2)n1 -22%
CCOc1cc(C(=O)NC2CC(C)(C)NC(C)(C)C2)cc(OCC)c1OCC -3.7%
c1ccc(CN2CCN(CCCNc3ccc4nnc(-c5ccccc5)n4n3)CC2)cc1 -28.4%
Oc1cccc(CN2CCOCC2)c1O -3.34%
COc1ccc(C(=O)NNC(=O)Cc2coc3cc(OC)ccc23)cc1 -12.1%
CCN(/N=C/c1ccccc1)c1cc(=O)n(C)c(=O)[nH]1 -29.9%
O=C(Nc1ccccc1)N1CCCCN2[C@H](C1)[C@H](c1ccc(C#CC3CC3)cc1)[C@@H]2CO -25.8%
CC(C)(C)c1cc(C(=O)NCCCn2ccnc2)cc(C(C)(C)C)c1 -17.3%
O=C(NCCCn1ccnc1)c1cc(-c2ccccc2)on1 -3.75%
COc1ccc(-c2cnc3c(c2)C(=O)N([C@H](C)CO)C[C@H](C)[C@H](CN(C)Cc2cccnc2)O3)cc1 -2.08%
O=C(O)C1C2C=CC(C2)C1C(=O)NCCCn1ccnc1 (stereo not drawn) -5.06%
O=C(C1CC1)N1CCc2cc(Br)cc(S(=O)(=O)NCc3ccccn3)c21 -4.26%
CN(c1ccc(C(=O)N2CCc3ccccc3C2)cc1)S(C)(=O)=O -30.6%
CO[C@H]1CN(C)C(=O)c2cc(NS(=O)(=O)CC(F)(F)F)ccc2OC[C@H](C)N(Cc2cccnc2)C[C@@H]1C -3.73%
O=C(Nc1ccc(Br)cn1)c1cccc(C(=O)Nc2ccc(Br)cn2)c1 -24.4%
O=C(NC1Cc2ccccc2C1)c1cc(-c2ccccc2)on1 -0.19%
c1c[nH]c(CN2CCN(Cc3ncc[nH]3)CC2)n1 -24%
CC1(C)CC(=O)C=C(Nc2ccccc2N)C1 13.5%
O=c1[nH]cnc2c1C(c1ccccc1[N+](=O)[O-])c1c(nc[nH]c1=O)O2 -10.3%
O=C(NCCCCO)c1cc(-c2ccccc2)on1 -1.85%
O=C1CN(C(=O)COC(=O)c2ccc([N+](=O)[O-])o2)c2ccccc2N1 -18.7%
O=C(O)c1c[nH]c2c([N+](=O)[O-])cccc2c1=O -5.07%
O=C(N/N=C/c1c(Cl)nc2ccccn2c1=O)c1cccnc1 -20.1%
C[C@H](CO)N1C[C@H](C)[C@@H](CN(C)C(=O)Nc2ccc(C(F)(F)F)cc2)Oc2ncc(C3=CCCC3)cc2C1=O -28.6%
O=C(Nc1cnc2ccccc2c1)c1cc(-c2ccccc2)on1 -3.86%
CCOC(=O)N1CCN(C(=O)CSc2ccc3nnc(-c4ccccn4)n3n2)CC1 -23.3%
O=C(Nc1cccc(F)c1)c1cccnc1NCCc1ccccc1 -12.3%
Cc1ccc(C2=CSC3=NS(=O)(=O)CCN23)cc1 -17.9%
O=C(Nc1ccc2nc(-c3ccccn3)[nH]c2c1)C1CCCCC1 -26.6%
O=C(NN=C1CCCC1)c1ccc(O)cc1O -19%

From PubChem BioAssay AID651703 (Broad Institute, 2012)
